The whole screen tested about 6,200 compounds, of which about 2,900 (47%) were called active. No stated cut-off is given here; in the data, active means inhibition above about 50%; inactive means the rest. The set was probably picked from earlier hits. The list shows a part of the results.

A short description of the assay: Mycobacterium tuberculosis growth inhibition, primary screen (AID 1259343). As to conditions: inhibition: at 10 µM, hits give high values; outcome: 10 uM.
Turning to `Cc1cccc(OCCN(C)C(=O)/C=C/c2ccc3c(c2)OCO3)c1`, the inhibition – broadly, the relative decrease from the control value, in per cent – was 34.9% (inactive).
In the case of `O=C(c1cc(-c2cccs2)on1)N1CCCC1`, the inhibition is 51.3% (active).
The same measure for `COc1ccc(N(C)S(=O)(=O)c2ccc(OC)c(N3CCN(C(=O)C4CCC4)CC3)c2)cc1`: -12.6% (inactive); for `O=C(O)c1cc(-c2ccccc2Cl)nc2cc(-c3ccccc3)nn12`: 96.6% (active).
To `Brc1ccccc1CSc1nnc(-c2ccc3c(c2)OCO3)o1` belongs 99.6% (active).
Turning to `O=C(c1ccc2ccccc2c1)C1CCCN(S(=O)(=O)Cc2ccccc2)C1` (stereo unspecified), the inhibition was 23.8% (inactive).
The same measure for `COc1ccc2c(c1)OC1(O)COc3cc(OC)c(OC)cc3C1=C2` (stereo unspecified): 61.7% (active); for `O=C(Nc1ccc(-c2cscn2)cc1)C1CCCN(Cc2ccon2)C1` (stereo unspecified): “inactive”; for `CN(C1CCCCC1)S(=O)(=O)N1CCCC(c2nc(-c3cccc(F)c3)no2)C1` (stereo unspecified): 33.1% (inactive).
To `O=C(CCc1n[nH]c(=S)[nH]c1=O)NCc1cccc(C(F)(F)F)c1` belongs -13.8% (inactive).
To `CCC(=O)Nc1sc2c(c1-c1nc3ccccc3s1)CCN(C(C)C)C2` belongs 100% (active); to `c1ccc(COC2CCCN(Cc3nc(CC4CC4)no3)C2)cc1` (stereo unspecified), 58.5% (active); to `COC(=O)c1nnn(-c2ccc(C)c(C)c2)c1C(=O)OC`, 82.4% (active).
`CCCC1C=CCN1C(=O)c1cc(COc2ccc3c(c2)OCO3)[nH]n1` (stereo unspecified): the inhibition was 31.8% (inactive).
The same measure for `CCC(C)c1ccc(NC(=O)CNc2ccc(F)c(C(=O)OC)c2)cc1` (stereo unspecified): -5.36% (inactive); for `CC(C)Cc1ccc(C(C)NC(=O)Cn2ccsc2=O)cc1` (stereo unspecified): 92.5% (active); for `Cc1nc(-n2nc(-c3ccco3)cc2NC(=O)CC(C)C)[nH]c(=O)c1C`: 101% (active).
As for `CCN(C(=S)NC(=O)C1CC1)C1CCCCC1`, the inhibition is 20.5% (inactive).
In the case of `c1ccc(N2CCN(c3ccccn3)CC2)cc1`, the inhibition was 61.2% (active).
The same measure for `Cc1ccc(Cl)cc1N1CCN(C(=O)Nc2nncs2)CC1`: 2.42% (inactive).
`CC1(c2ccco2)NC(=S)N(c2ccccc2)N1` (stereo unspecified): the inhibition was 76.4% (active).
The same measure for `CNc1nnc(SCc2cccc(Cl)c2)s1`: 23.8% (inactive).
The same measure for `Cc1ccccc1CSc1nc2c(c(=O)n1C)SCC2`: 45.6% (inactive).
The same measure for `CC(C)=NNc1nc(Cl)c(C#N)c(Cl)c1Cl`: 102% (active); for `COc1ccc(CNC(=O)c2ccc(-c3cccc(Cl)c3)s2)cc1`: 54.9% (active); for `COc1cc(C2=NC(=CC3=Cc4ccccc4OC3)C(=O)O2)cc(OC)c1OC`: “inactive”.
For `COc1ccc(S(=O)(=O)Nc2ccc3c(c2)OC(F)(F)O3)cc1`, the inhibition was 33% (inactive).
The same measure for `O=C(c1cccs1)C1CCCN(Cc2nc(COc3ccccc3)no2)C1` (stereo unspecified): 83.9% (active); for `COc1c(Br)cc(Cl)cc1S(=O)(=O)NCCc1ccccc1`: 18% (inactive).
The same measure for `Cc1oc(-c2ccccc2Cl)cc1CO`: 35.3% (inactive); for `Brc1ccc(CSc2nnc(-c3ccc4c(c3)OCO4)o2)cc1`: 59.2% (active).
The same measure for `CCc1ccc(CCOc2ccc(CC3SC(=O)NC3=O)cc2)nc1` (stereo unspecified): 38.2% (inactive); for `N#Cc1ccc(S(=O)(=O)N2CCC(Cc3ccc(F)cc3)CC2)cc1`: 60.9% (active); for `CCOc1ccccc1CNC(=O)c1ccc(-c2cc(-c3ccc(Cl)cc3Cl)[nH]n2)cc1`: 31.1% (inactive).
For `O=C(Nc1ccc(Oc2ccccc2)nc1)C1CCN(C(=O)c2cccs2)CC1`, the inhibition was 77.1% (active).
To `Nc1ncc(Cc2ccc(Cl)cc2F)s1` belongs 35.3% (inactive); to `O=c1oc2ccc(O)cc2s1`, 83.8% (active); to `O=C(O)c1cn(Cc2cccc(F)c2)nc1OCc1cccc(F)c1`, 29.7% (inactive).
To `Cc1cc(NC(=O)c2ccc(Cl)cc2)n(-c2nc3c(c(=O)[nH]2)CCC3)n1` belongs 101% (active).
Turning to `CCCc1ccc(C(O)c2ncc(-c3cccc(F)c3)[nH]2)cc1` (stereo unspecified), the inhibition is 35.4% (inactive).
Regarding `CN(Cc1cccc(O)c1)c1nccc(CCC(F)(F)F)n1`, the inhibition was 54.8% (active).
Turning to `Cc1ncc(CNC(=O)N2CCC(C(C)C)CC2)s1`, the inhibition is -9.36% (inactive).
The same measure for `c1ccc(-c2nc3cc4ccccc4cc3[nH]2)nc1`: 17.5% (inactive); for `CC(C)c1cc(=O)[nH]c(-n2nc(-c3cccs3)cc2NC(=O)COc2ccccc2F)n1`: 100% (active).
To `COc1ccc(C(=O)Nc2cc(C3CC3)nn2-c2nc(C)c(C)c(=O)[nH]2)c(OC)c1` belongs 90% (active); to `Cc1cc(-c2csc(NC3CCCC3)n2)c(C)n1CC1CCCO1` (stereo unspecified), 23.4% (inactive); to `O=C(Cn1nnc([N+](=O)[O-])n1)c1cccs1`, 98.8% (active).
The same measure for `N#Cc1ccc(CON=Cc2ccccc2)cc1`: 70.7% (active); for `Cc1cc(S(=O)(=O)NC2CCCCC2C)ccc1Cl` (stereo unspecified): 14.4% (inactive).
For the compound `C=CCN(Cc1ccccc1)C(=O)c1cnn2c1[nH]c(=O)c1ccccc12`, the inhibition was 79.8% (active).
As for `CNC(=O)c1cnc(/C=C/C2=Cc3cc(Cl)ccc3OC2)s1`, the inhibition was 11.2% (inactive).
As to `O=c1c2sccc2nc(SCCc2ccccn2)n1-c1ccccc1`, the inhibition is 12.8% (inactive).
The same measure for `NC(Cc1ccccc1)c1csc(Nc2ccc(C(F)(F)F)cn2)n1` (stereo unspecified): 86.1% (active); for `CN(Cc1ccc(C#N)cc1)C(=O)CCc1ccc(C(C)(C)C)cc1`: 74.3% (active).
The same measure for `Cc1cc(=O)[nH]c(Nc2nc(C)c3cc(C)c(C)cc3n2)n1`: -34.5% (inactive); for `COc1ccc(NC(=O)c2ccc3c(c2)CCCC3)c(OC)c1`: 10.4% (inactive); for `COc1ccc(-c2nc(Nc3ccc(F)cc3)c3ccccc3n2)cc1`: 26.9% (inactive).
The same measure for `Cc1cc(=O)[nH]c(-n2nc(C3CC3)cc2NC(=O)c2ccc(F)c(F)c2)n1`: 99.9% (active).
For `O=C1NC(=Nc2ccccc2Cl)S/C1=C\c1ccsc1`, the inhibition is 59.3% (active).
The same measure for `O=C(CCn1[nH]c(=O)ccc1=O)Nc1nc(-c2ccc(Cl)s2)cs1`: 49.2% (inactive); for `CC(=O)Nc1ccc(C(=O)NC2CCC3CCCCC3C2)cc1` (stereo unspecified): -37.5% (inactive).
The same measure for `Cc1cc(C(O)c2ncc(-c3ccc(Cl)cc3)[nH]2)ccc1F` (stereo unspecified): 84.8% (active); for `CCCn1cc(SCC(=O)N2CCc3ccccc32)c2ccccc21`: 16.9% (inactive).
To `O=C(Cn1ccc(=O)[nH]c1=O)NNc1ccc(Cl)c(Cl)c1` belongs 97.2% (active); to `CC(C)c1cc(=O)n2[nH]cc(-c3ccccc3)c2n1`, -1.37% (inactive); to `CCc1c(C)nc(-n2nc(C)cc2NC(=O)c2ccc(OC)cc2)[nH]c1=O`, 99.8% (active).
As to `CSCCCNC(=O)c1ccc(-c2ccc(F)cc2)s1`, the inhibition was 2.44% (inactive).
The same measure for `CC(C)(C)c1cc2nc(C(=O)O)cc(-c3ccc(Cl)cc3)n2n1`: 83.5% (active); for `Cc1ccc(-c2cc(C(=O)N3CCCC3C3CCCC3)n[nH]2)s1` (stereo unspecified): 31.1% (inactive); for `COc1ccc(C2NC(=O)NC(C)=C2C(=O)OCc2ccccc2)c(OC)c1` (stereo unspecified): -11.8% (inactive).
To `CS(=O)(=O)Nc1ccc(/C=C/C(=O)NCCc2cccc(F)c2)cc1` belongs 52.3% (active); to `Cc1cc(C)cc(-c2n[nH]c(=S)o2)c1`, 101% (active).
The same measure for `OC1(C2(O)CC(c3ccccc3)NO2)CCCCC1` (stereo unspecified): 27.1% (inactive).
For `Cc1ccc(CSc2ncnc3c2nnn3Cc2ccccc2)cc1`, the inhibition is -28.1% (inactive).
The same measure for `CC(NC(=O)c1ccc([N+](=O)[O-])o1)C12CC3CC(CC(C3)C1)C2` (stereo unspecified): 106% (active).
The same measure for `Cc1cc(-c2ccc(NC3=NCCCS3)cc2)nc2ccccc12`: 20.2% (inactive); for `O=C1[C@H]2C(c3ccccc3)=NN(c3ccccc3)[C@H]2C(=O)N1c1ccccc1`: 73% (active).
The same measure for `CN(C)c1nc(N)nc(Cn2nc(-c3ccc(F)cc3)oc2=O)n1`: 91.8% (active).
For the compound `Fc1c(F)c(F)c(NN=Cc2ccc3c(c2)OCO3)c(F)c1F`, the inhibition was 89.5% (active).
To `CCN(CC)c1cc(C)nc(Nc2ccc(NC(=O)c3cccc4ccccc34)cc2)n1` belongs 93.6% (active).
To `CN(N=Cc1sc2ccccc2c1O)c1ccccc1` belongs -9.99% (inactive).
For the compound `COC(=O)CSc1ncnc2c1nnn2-c1ccc(F)cc1`, the inhibition was 89.9% (active).
Turning to `Cc1noc(-c2cccs2)c1C(=O)NCCOc1ccccc1`, the inhibition is -3.83% (inactive).
The same measure for `O=S(=O)(CCCOc1ccc2c(c1)OCO2)NC1CCCCC1`: 99.2% (active); for `N#CC1CCN(C(=O)Nc2ccc(OCC3CCCCC3)cc2)CC1`: 40% (inactive); for `Cc1cnc(C)c(Nc2nc(C(N)Cc3ccc(C(F)(F)F)cc3)cs2)n1` (stereo unspecified): 81.1% (active).
The same measure for `O=C(NCCc1ccc(F)cc1)C1Cc2ccccc2O1` (stereo unspecified): 70.3% (active); for `CC(=NNc1ccnc2cc(Cl)ccc12)c1ccc(C)o1`: 2.38% (inactive).
On to `CCc1ccc(CNc2ccc(CNc3ncn[nH]3)cc2)cc1`, for which the inhibition was 91.1% (active).
To `O=C(Nc1nc(-c2ccco2)c(-c2ccco2)s1)c1cnccn1` belongs -27.4% (inactive); to `CN(Cc1cnn(-c2ccc(F)cc2)c1)c1nncc(-c2ccccc2)n1`, “inactive”.
To `Cc1ccccc1N=C1NN=C(c2ccccc2F)CS1` belongs 68.3% (active); to `CN(CC1Cc2ccccc2O1)C(=O)c1cc(COc2ccc3ncccc3c2)on1` (stereo unspecified), 35.5% (inactive); to `O=C(Cc1cccs1)N1CCC(c2nc(-c3ccc(C(F)(F)F)cc3)no2)CC1`, 67.2% (active).
The same measure for `CC(C)Oc1ncccc1CNC(=O)N1CCc2ccccc21`: 28.7% (inactive).
Consider `O=C(c1cc2cc(Cl)ccc2o1)N1CCN(S(=O)(=O)c2ccccc2Cl)CC1`, for which the inhibition was 42.3% (inactive).
Take `O=S(=O)(NCC1(c2ccccc2)CC1)N1CCCCCC1`: the inhibition was 16.5% (inactive).
The same measure for `O[N+]1=CC=CCC1=S.On1ccccc1=S.[Zn]`: 102% (active); for `COc1cccc(OCCCOc2cccc(Cl)c2Cl)c1`: 61.9% (active).
For the compound `CCOC(=O)NN=C(C)c1ccc(Cl)s1`, the inhibition was 19.5% (inactive).
To `CCOC(=O)c1cnc(SCc2ccc(Cl)cc2)nc1N` belongs 89.2% (active).

Source of the values: PubChem BioAssay AID1259343 (VanderVen Lab, College of Veterinary Medicine, Cornell …, 2017).
